# Tests used:
# Format in all cases: functional
# [1] = target: Solute carrier family 2, facilitated glucose transporter member 1 (Homo sapiens) (UniProt P11166); assay: ST_JUDE_LEISH: Cytotoxicity at 2uM final concentration against transgenic Leishmania Mexicana promastigotes LmGLUT1 that are glucose transport deficient and complemented with the human glucose transporter GLUT1. Activity is measured by DNA content using SYBR green in vitro
# [2] = target: Hexose transporter 1 (Plasmodium falciparum) (UniProt O97467); assay: ST_JUDE_LEISH: Cytotoxicity at 2uM final concentration against transgenic Leishmania Mexicana promastigotes LmPfHT that are glucose transport deficient and complemented with the Plasmodium falciparum hexose transporter. Activity is measured by DNA content using SYBR green in vitro
# [3] = target: Glucose transporter (Leishmania mexicana) (UniProt O61059); assay: ST_JUDE_LEISH: Cytotoxicity at 2uM final concentration against transgenic Leishmania Mexicana promastigotes LmGT2 that are glucose transport deficient and complemented with the L. Mexicana glucose transporter 2. Activity is measured by DNA content using SYBR green in vitro
# Sequence of Solute carrier family 2, facilitated glucose transporter member 1 (Homo sapiens) (P11166 whole entry): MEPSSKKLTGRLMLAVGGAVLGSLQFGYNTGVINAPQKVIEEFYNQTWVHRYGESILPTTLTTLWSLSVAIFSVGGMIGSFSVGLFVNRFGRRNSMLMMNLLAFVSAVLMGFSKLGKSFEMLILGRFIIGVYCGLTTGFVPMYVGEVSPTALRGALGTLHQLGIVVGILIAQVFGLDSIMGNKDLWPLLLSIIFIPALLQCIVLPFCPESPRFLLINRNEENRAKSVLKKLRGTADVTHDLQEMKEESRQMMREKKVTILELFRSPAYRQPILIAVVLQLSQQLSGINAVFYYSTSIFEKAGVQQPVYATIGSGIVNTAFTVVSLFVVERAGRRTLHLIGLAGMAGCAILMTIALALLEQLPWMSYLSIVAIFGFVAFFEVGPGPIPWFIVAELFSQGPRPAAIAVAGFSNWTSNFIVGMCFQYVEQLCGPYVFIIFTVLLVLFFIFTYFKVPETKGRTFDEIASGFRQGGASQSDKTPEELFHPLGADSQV
Structure (SMILES),inhibition [1],inhibition [2],inhibition [3]
O=C(Nc1ccccc1)N(Cc1ccccc1-c1cccc(CNCCc2ccccc2)c1)C1CCN(Cc2ccccc2)CC1,-1.02%,0.26%,-0.84%
CC(C)(Oc1ccc(Cl)cc1)C(=O)NCCC1CCN(CCCCCNC(=O)/C=C/c2ccc(Cl)c(Cl)c2)CC1,6.53%,7.08%,2.35%
Nc1ncc(-c2cccc(CCN3CCOCC3)c2)cc1-c1nc2cc(Br)ccc2[nH]1,14%,9.95%,11.8%
O=C(Nc1cccc(C(F)(F)F)c1)c1cccc(S(=O)(=O)NCC2CCN(CC3CCCCC3)CC2)c1,0.21%,-0.63%,-0.78%
O=C(c1ccc(-c2ccccn2)s1)N1CCc2cc3nccc(N4CCN5CCC[C@H]5C4)c3cc21,8.55%,8.34%,8.66%
CC(NCCc1cccc(Cl)c1)C(O)c1ccc(OCCCCCCOc2ccc(C(O)C(C)NCCc3cccc(Cl)c3)cc2)cc1 (centres undefined),38.2%,69.9%,24.4%
COc1cccc(-c2cc(C(=O)Nc3cc(Oc4ccc(O)cc4)cc([N+](=O)[O-])c3)on2)c1,9.09%,8.76%,3.98%
CCN1CCN(c2cc(C)c3cc(NC(=O)c4ccc(C(C)(C)C)cc4)ccc3n2)CC1,-0.6%,2.13%,1.59%
Cc1cccc2nc(-c3cccc(-c4ccc(NC(=O)C(C)C(=O)NC(C)C)cc4)c3)[nH]c12 (centres undefined),0.75%,2.05%,2.38%
COc1ccc(CNC2Cc3ccccc3C2)cc1-c1ccc(S(=O)(=O)NCc2ccccc2)s1,6.85%,4.6%,4.36%
NCc1ccc(CNCc2cccc(-c3ccc(-c4nc5ccccc5[nH]4)cc3)c2)cc1,13.5%,11.8%,12.4%
CC(=O)N/N=C/[C@H](CCc1ccccc1)NC(=O)[C@H](CC(C)C)NC(=O)c1ccc(OCCN2CCOCC2)cc1,2.92%,6.88%,3.05%
Cc1ccc(NC(=O)NC2CCN(CCCCCNC(=O)C3CC3c3ccc(Cl)c(Cl)c3)CC2)cc1 (centres undefined),-4.5%,-2.29%,-3.29%
Cc1ccc2c(c1)NCC21CCN(C[C@@H](O)C2CCN(c3cc(C#N)ccn3)CC2)CC1C (some centres undefined),-1.68%,0%,-3.72%
COc1ccc2cc(C(=O)Nc3ccc4c(c3)CCN(C3CCC3)CC4)ccc2c1,-2.16%,2%,3.8%
Cc1ccc(NC(=O)c2ccc3ncccc3c2)cc1OC1CCN(Cc2ccc(F)cc2)C1 (centres undefined),1.19%,0.73%,1.26%
O=C1OC(c2cc3ccccc3n2S(=O)(=O)c2ccccc2)(c2cc3ccccc3n2S(=O)(=O)c2ccccc2)c2ccccc21,1.65%,1.8%,2.01%
O=C1C(=Cc2cc(Cc3ccccc3)ccc2O)SC(=S)N1Cc1ccccc1,8.42%,7.14%,8.43%
CN1CCCN(Cc2ccc(-c3ccc(NC(=O)c4ccc(C#N)cc4)cc3)cc2)CC1,0.69%,-0.51%,-0.13%
CCCC1N=C(N)N=C(N)N1c1ccc(OC)cc1 (centres undefined),1.53%,-0.34%,1.56%
O=C1CSc2ccc(CNC3CCN(CCc4c(F)cnc5ccc(F)cc45)CC3)nc2N1,-2.82%,0.21%,-1.74%
COc1cc(Cc2cnc(N)nc2N)ccc1OCc1cccc(Oc2ccccc2)c1,2.15%,1.48%,0.19%
Cc1cccc2nc(-c3ccc(-c4cccc(NC(=O)Nc5ccc6c(c5)OCO6)c4)cc3)[nH]c12,2.61%,4.13%,3.3%
O=C1OC(c2ccccc2)(c2ccccc2)CN1C1CCN(Cc2ccc(O)c(Cl)c2)C1 (centres undefined),1.71%,1.04%,-0.68%

Structure (SMILES),inhibition [1],inhibition [2],inhibition [3]
Oc1ccc(CN2CCC(NCc3cccc4ccccc34)CC2)cc1,12.4%,11.6%,9.93%
O=C(COc1ccccc1)Nn1cnc2ccccc21,3.76%,0.83%,0.3%
CCC[C@@H]([C@@H](CC1CCCCC1)C(=O)N[C@H](C(=O)Nc1ccccn1)[C@H](C)CC)N(O)C=O,3.49%,3.35%,2.88%
C(=NN=c1cc(-c2ccccc2)[nH]c2ccccc12)c1cccnc1,15.1%,11.7%,6.62%
Cc1nc2nc(N)nc(N)c2c(C)c1Cc1ccc(N)cc1,3.4%,8.1%,1.88%
CCC(C)c1ccc(NC(=O)Nc2ccc(Cn3ncc(N4CCCNCC4)c(Cl)c3=O)cc2)cc1 (centres undefined),3.78%,4.71%,-0.01%
COc1cc2ncnc(NCCc3ccccc3Cl)c2cc1OC,-1.61%,-0.48%,-0.92%
Clc1ccc(Cl)c2[nH]c(CNCCCNc3nc4ccccc4[nH]3)cc12,0.92%,2.67%,1.29%
Cc1cc(OCC2CCN(c3ncc(C(=O)NC4CC4)cc3Cl)CC2)ccc1F,1.62%,1.07%,-1.06%
CC1(C)N=C(N)N=C(N)N1c1ccc(Cl)c(Cl)c1,-1.25%,0.49%,3.04%
O=C(/C=C/c1ccccc1Cl)Nc1ccc(Br)c(OCCN2CCC(O)(c3ccccc3)CC2)c1,2.66%,0.95%,-0.34%
Cc1ccc(CN2CCN(Cc3cccc(NC(=O)c4ccc5ccccc5c4)c3)CC2)cc1C,1.24%,1.87%,4.04%
O=C(Nc1nc2cc(S(=O)(=O)NCCCN3CCOCC3)ccc2n1CCCn1ccnc1)c1ccc(Cl)cc1,5.51%,5.43%,4.2%
Cc1cc(OCCCN2CCCCC2)ccc1NC(=O)COc1ccc(Cl)cc1C(=O)c1cc(Cl)cc(C#N)c1,60.8%,19.1%,5.79%
COc1ccc2ncc(Cl)c([C@@H](O)CN3CCC(NCc4cc5c(cn4)OCCO5)CC3)c2c1,9.54%,10.5%,1.19%
COc1ccc(CC(=O)NC(CCN2CCC3(CCc4ccccc43)CC2)c2ccc(Cl)c(Cl)c2)cc1 (centres undefined),0.25%,-0.66%,-0.93%
COc1cc(Cc2cnc(N)nc2N)cc(OCCCCC2SC(=O)NC2=O)c1OC (centres undefined),2.3%,0.84%,1.34%
Cc1c(Oc2ccc(-n3ccnc3)cc2)ncnc1N1CCC2(CC1)CNCc1ccccc12,10.5%,8.76%,2.5%
CN1CCC(Oc2ccc(Nc3nccc(NCC(O)c4ccccc4)n3)cc2Cl)CC1 (centres undefined),-2.84%,-3.54%,-6.09%
O=C1C(c2ccccc2)=C(Nc2cccc([N+](=O)[O-])c2)c2ccccc21,4.58%,3.72%,9.44%
Cn1nc(-c2ccc(S(=O)(=O)N3CCC(CCN4CCC(c5c[nH]c6ccccc56)CC4)CC3)s2)cc1C(F)(F)F,1.21%,6.6%,2.13%
COc1ccc(-c2cnn3ccc(Nc4cc(OC)c(OC)c(OC)c4)nc23)cc1OC,17.3%,11.4%,9.46%
CCN(CC)CCNC(=O)c1ccc(NC(=O)c2cc3c(C)nn(-c4ccc(Cl)cc4)c3s2)cc1,2.43%,2.37%,1.83%
CCCCOc1cc2ncc(C(=O)OCC)c(O)c2cc1OCCCC,0.09%,0.46%,-3.15%
